Cruzain Triton: cruzain (T. cruzi) inhibition with detergent | Potency, µM, most hits filed as inhibitors | 200,000 compounds, 0.43% hits | purified cruzain, Z-FR-AMC fluorescence, 0.01% Triton | P25779; further: nearly all actives have a fitted effect of over 40% in size
Target sequence (P25779 123-467 limits assumed): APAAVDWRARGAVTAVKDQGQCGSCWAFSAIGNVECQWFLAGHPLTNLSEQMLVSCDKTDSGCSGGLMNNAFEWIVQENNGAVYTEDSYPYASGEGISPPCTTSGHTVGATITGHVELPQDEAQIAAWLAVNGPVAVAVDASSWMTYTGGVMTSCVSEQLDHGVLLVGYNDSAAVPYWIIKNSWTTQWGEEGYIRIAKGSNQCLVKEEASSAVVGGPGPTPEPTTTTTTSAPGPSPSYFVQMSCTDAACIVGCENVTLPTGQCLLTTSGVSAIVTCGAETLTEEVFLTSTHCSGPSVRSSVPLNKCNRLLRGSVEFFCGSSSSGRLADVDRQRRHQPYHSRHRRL
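Cysteine protease activity tested under reducing, mildly acidic conditions (100 mM sodium acetate pH 5.5, 5 mM DTT) plus 0.01% Triton X-100. Cruzain 1.5 nM; substrate Z-FR-AMC 2 uM; 15 min compound preincubation at room temperature.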
Cruzain noTriton: inhibitors of Trypanosoma cruzi cruzain without detergent. P25779. purified cruzain, Z-FR-AMC fluorescence, no detergent. Potency, µM, most hits filed as inhibitors. 200,000 compounds, 2.3% hits. AID 1476; further: nearly all actives have a fitted effect of over 40% in size
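Detergent-free condition (0.00005% Triton X-100) in acetate buffer pH 5.5 with DTT. 1.5 nM enzyme and compound were pre-mixed 15 min, then 2 uM Z-FR-AMC substrate added; reaction progress from fluorescence change between first and third reads (60 s).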
Papain counter: counter-screen for cruzain inhibitors: papain inhibition. 410 compounds, 41% hits. shares compounds with Cruzain Triton. purified papain, Z-FR-AMC fluorescence cleavage. Potency, µM, usual class: inhibitors; further: nearly all actives have a fitted effect of over 35% in size
Target sequence (P00784 whole entry, looked up): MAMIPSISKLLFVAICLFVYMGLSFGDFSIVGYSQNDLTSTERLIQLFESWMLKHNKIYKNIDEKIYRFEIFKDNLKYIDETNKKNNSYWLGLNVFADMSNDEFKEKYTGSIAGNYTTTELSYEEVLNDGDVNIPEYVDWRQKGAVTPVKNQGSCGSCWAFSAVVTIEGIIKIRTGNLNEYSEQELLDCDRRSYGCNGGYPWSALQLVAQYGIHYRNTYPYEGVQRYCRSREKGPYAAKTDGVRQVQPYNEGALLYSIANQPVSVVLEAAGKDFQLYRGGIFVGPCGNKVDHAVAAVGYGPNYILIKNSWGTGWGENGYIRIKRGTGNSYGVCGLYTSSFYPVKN
Each line names hits and unclear results; the compound was inactive in the other large screens (follow-up assays come after a bar, where shown). This is a sample that favours compounds with a hit; in the whole collection about 2.4% have one here. The call rests on the fitted dose curve; in most records, active means well fitted curve in the direction sought with a large enough effect; inconclusive means small, poorly fitted or top-dose-only effect, or another doubt; inactive means no such curve, though single readings can be large; an effect the other way counts as inactive or inconclusive.

CCCn1c2ccc(F)cc2c2nnc(SCCN3CCCCC3)nc21	Cruzain Triton 2µM, Cruzain noTriton 2µM | Papain counter 13µM
O=C(CSc1nnc(-c2c[nH]c3ccccc23)o1)N1c2ccccc2CCc2ccccc21	Cruzain noTriton inconclusive
CCOc1ccc(-c2nn3c(-c4cc(-c5ccccc5)n[nH]4)nnc3s2)cc1	none (no result: Cruzain Triton, Cruzain noTriton) | Papain counter inactive
COc1ccc(-c2csc(N3CCC(c4ccccc4)C3)n2)cc1 (configuration not stated)	none
CCCn1c(C)cc(C(=O)CSc2nc3ccccc3c(=O)n2Cc2ccco2)c1C	none
Cc1c(Cl)cccc1NC(=O)CCOc1ccccc1	none
O=C(COc1ccc(Cl)cc1Cl)NCCSc1ccc(Cl)cc1	none
COc1cccc(C(=O)NC2=NCCS2)c1	none
N#Cc1nc(N2CCCCC2)nc(N2CCOCC2)n1	Cruzain Triton 0.89µM, Cruzain noTriton 1µM | Papain counter 1µM
COc1ccc(-c2csc(Nc3cccnc3)n2)cc1	Cruzain noTriton inconclusive
CCc1nnc2c(NCc3ccccc3OC)nc3ccccc3n12	none
O=C(OCn1ncc(Cl)c(Cl)c1=O)c1cccc(C(F)(F)F)c1	none
COc1ccc(CCn2c(O)c(C=NCc3ccc4c(c3)OCO4)c(=O)[nH]c2=O)cc1OC	Cruzain noTriton inconclusive
O=C(COC(=O)/C=C/c1cccc(C(F)(F)F)c1)NC(c1ccccc1)c1ccccc1	Cruzain noTriton 15.8µM
O=C(Cc1ccccc1)NCC(=O)OCC(=O)c1cccc([N+](=O)[O-])c1	none
O=C(COC(=O)CCSc1ccccc1Cl)Nc1ccc(F)cc1F	Cruzain Triton 14µM, Cruzain noTriton 13µM | Papain counter inactive
N=c1c(C(=O)NCc2ccc(F)cc2)cc2c(=O)n3ccccc3nc2n1CC1CCCO1 (configuration not stated)	Cruzain Triton 32µM, Cruzain noTriton inconclusive | Papain counter 16µM
O=C(Nc1nnc(SCC(=O)N2CCOCC2)s1)c1ccccc1Cl	none
Cc1ccc(CN(C(=O)COc2ccc(Cl)c(C)c2)c2ccccn2)o1	none
COc1ccc(-c2nn3c(-c4cc(-c5ccccc5)n[nH]4)nnc3s2)cc1	none (no result: Cruzain Triton, Cruzain noTriton) | Papain counter inactive
N#Cc1nc(N2CCCC2)nc(N(c2ccccc2)c2ccccc2)n1	none (no result: Cruzain Triton, Cruzain noTriton) | Papain counter 2µM
N#CCc1c(C#N)c(N)nc(N2CCN(Cc3ccc4c(c3)OCO4)CC2)c1C#N	none
CCOc1ccccc1C1C(C(=O)Nc2ccccc2OC)=C(C)Nc2nc3ccccc3n21 (configuration not stated)	none
O=C1NC(=S)N/C1=C/c1ccc(-c2c(Br)cc([N+](=O)[O-])cc2Br)o1	Cruzain noTriton 20µM
COc1ccc(O)c(C(=O)c2cc(C#N)c(=O)n(-c3c(C)n(C)n(-c4ccccc4)c3=O)c2)c1	none
COc1cccc(-c2nn3c(-c4cc(C)[nH]n4)nnc3s2)c1	none | Papain counter inactive
Clc1ccc(C2=C3CCCCn4c(-c5ccccc5)c[n+](c43)C2)cc1	Cruzain noTriton inconclusive
O=C(Cn1c2ccccc2c(=O)c2ccccc21)Nc1cccc(F)c1	Cruzain Triton 0.79µM | Papain counter inactive
O=Nc1c(O)n(Cc2ccc(Cl)cc2)c2ccccc12	none
COc1nc(C#N)nc(N2CCCCC2)n1	none (no result: Cruzain Triton, Cruzain noTriton) | Papain counter 2.2µM
O=C(COC(=O)CCSc1ccccc1)Nc1ccc(F)cc1Cl	Cruzain Triton inconclusive
COCCNC(=O)c1ccc2c(c1)N(Cc1cccc(Cl)c1)C(=O)c1ccccc1S2=O (configuration not stated)	none
CCCCn1cnc2sc3c(c2c1=N)CCCC3	none
Cc1cc(C)c(C#N)c(SCC(=O)c2cc(C)n(CCc3ccccc3)c2C)n1	Cruzain noTriton inconclusive
COc1ccc2[nH]c(=O)c(CN(CCO)S(=O)(=O)c3c(C)ccc4nsnc34)cc2c1	none
CCn1c2ccc(F)cc2c2nnc(SCCN3CCCCC3)nc21	Cruzain Triton 14µM, Cruzain noTriton 13µM | Papain counter 25µM
C/C(=N/N=C1/NC(=O)CC(C(=O)O)S1)c1ccccc1 (configuration not stated)	none
Cc1cccc(-n2nc3c(c2NC(=O)c2ccc(S(=O)(=O)N4CCOCC4)cc2)CSC3)c1C	none
O=[N+]([O-])c1ccc2c(c1)C(N1CCOCC1)/C(=C/COc1ccc3ccccc3c1Br)O2 (configuration not stated)	Cruzain noTriton 25µM
COc1ccc(NC(=O)c2ccc3c(c2)N(Cc2cccc(Cl)c2)C(=O)c2ccccc2S3=O)cc1Cl (configuration not stated)	Cruzain noTriton inconclusive
Cc1oc(=O)c(NC(=O)c2cccc(Cl)c2)cc1C(=O)c1ccccc1	Cruzain Triton 1.3µM, Cruzain noTriton 0.63µM | Papain counter inactive
CCOC(=O)CNc1nc(C#N)nc(N2CCOCC2)n1	Cruzain Triton 2.2µM, Cruzain noTriton 2µM | Papain counter 2.2µM
COc1ccc(-c2nn(-c3ccccc3)cc2/C=N/n2cnnc2)cc1OC	Cruzain noTriton inconclusive
Cc1c(NC(=O)c2noc(C(C)C)c2[N+](=O)[O-])c(=O)n(-c2ccccc2)n1C	none
COc1ccc(OC)c(NC(=O)C(NS(=O)(=O)c2ccc3c(c2)CCCC(=O)N3)C(C)C)c1 (configuration not stated)	none
COCC(=O)N1CCC2(CC1)CN(c1ccccn1)C2	none
CCOc1nc(C#N)nc(N2CCOCC2)n1	none (no result: Cruzain Triton, Cruzain noTriton) | Papain counter 4µM
COc1ccc(-c2nn3c(-c4cc(-c5ccccc5)n[nH]4)nnc3s2)cc1OC	none (no result: Cruzain Triton, Cruzain noTriton) | Papain counter inactive
O=C(CCC(=O)N1CC2CCCN2c2ccccc21)NCc1ccccc1F (configuration not stated)	none
Cc1ccc2nc(N3CCN(c4ccc(F)cc4)CC3)c3nnnn3c2c1	none
N#Cc1c(NC(NC(=O)c2ccco2)C(=O)c2ccccc2)sc2c1CCCC2 (configuration not stated)	Cruzain noTriton 25.1µM
COc1cccc(OCc2nnc(SCC(=O)N3c4ccccc4Sc4ccc(Cl)cc43)o2)c1	Cruzain noTriton inconclusive
CN(C)c1nc(C#N)nc(N2CCOCC2)n1	Cruzain Triton 4µM, Cruzain noTriton 3.2µM | Papain counter 2.2µM
Cc1c(/C=C2\SC(=O)N(CC(=O)Nc3ccc4c(c3)OCO4)C2=O)c2ccccc2n1C	Cruzain noTriton inconclusive
CCN(C(=O)c1cnc(N2CCN(c3ncccn3)CC2)c2ccccc12)c1cccc(Cl)c1	Cruzain noTriton inconclusive
Cc1ccc(S(=O)(=O)Nc2cccc3cccnc23)cc1	none
CC(=O)N[C@@H](c1ccccc1)[C@]1(C)C[C@H]1[C@@H](C)C(=O)Nc1ccc2ccccc2c1	Cruzain noTriton inconclusive
CC(=O)c1nnn(-c2nc(C#N)nc(N3CCOCC3)n2)c1C	none (no result: Cruzain Triton, Cruzain noTriton) | Papain counter inactive
N#Cc1nc(N)nc(N2CCCCC2)n1	none (no result: Cruzain Triton, Cruzain noTriton) | Papain counter 5µM
COc1ccc(-n2c(SC3CCOC3=O)nc3ccccc3c2=O)cc1OC (configuration not stated)	none
O=C(CCl)c1ccccc1	none
COc1cccc(CNC(=O)COc2cc(=O)n(C)c3ccccc23)c1	none
Cc1noc(C)c1CSc1ncnc2sc3c(c12)CCC(C)C3 (configuration not stated)	none
CC(NC(=O)c1ccccc1)C(=O)OCC(=O)N1c2ccccc2Sc2ccccc21 (configuration not stated)	Cruzain Triton inconclusive
Cc1cc(Br)ccc1NC(=O)CN1C(=O)CCC1=O	none
Cc1cc(C)c(NC(=O)COc2ccccc2C(=O)Nc2ccc3c(c2)oc2ccccc23)c(C)c1	Cruzain noTriton 5µM
COc1ccc(NS(=O)(=O)c2cc(NC(=O)/C=C/c3ccccc3OC)ccc2N2CCCCC2)cc1	Cruzain noTriton 3.2µM | Papain counter inactive
CCCn1c2ccc(F)cc2c2nnc(SCCN(CC)CC)nc21	Cruzain Triton 4.5µM, Cruzain noTriton 4µM | Papain counter 25µM
COc1ccc(NC(=O)CSc2ccc3c4c(cccc24)C(=O)c2ccccc2-3)cc1	Cruzain noTriton 13µM
Nc1nc(-c2ccco2)nc(N2CCCCC2)n1	none
CCOC(=O)c1ccc(NC(=O)c2ccc(NC(=O)c3ccccc3)cc2)cc1	none
CC12C(=O)OC(=O)C1(C)C1CCC2O1 (configuration not stated)	none
COCCN1CN(S(=O)(=O)c2ccccc2)c2nc3ccccc3nc21	none
Cc1cc(SCC(=O)Nc2ccc(F)cc2F)nc(=O)[nH]1	none

Source: PubChem (National Center for Advancing Translational Sciences (NCATS))
